# Experimental data as given in article PMC12431657, “Discovery and mechanistic insights of dibenzoylmethane as a broad spectrum inhibitor of coronavirus” (PLOS Pathogens, 2025).
# Read-outs that look alike come from different tables or passages of the source. Among all 3,300 compounds or so, about 60 (2%) showed an effect of 50% or more. The entries come from a sample that favours strong results as a whole.
# Test system: HCoV-OC43
# Parameters: species or system RD; HTS, protection from HCoV-OC43 induced cell death, luminescent cell viability (CellCounting-Lite 2.0), inhibition rate
# Conditions: 24 h post infection, 1 h compound pre-incubation, 10 µM, inhibitor
Compound,OC43 Inhibition rate,"OC43 Inhibition rate (OC43 Inhibition rate, 24 h)"
CN1C[C@@H]2C[C@H](C1)c1cccc(=O)n1C2 [N-Methylcytisine],-2.8%,–
C=C1CCOC1=O [Tulipalin A],28.2%,–
Oc1ccc2ccc3cccc4ccc1c2c34 [1-Hydroxypyrene],16.8%,–
CC1(C)[C@@H](O)CC[C@]2(C)[C@H]3CC=C4[C@@H]5C[C@@]6(C)C[C@H](OC6=O)[C@]5(C)CC[C@@]4(C)[C@]3(C)CC[C@@H]12 [Wilforlide A],0.1%,–
O=C(N[C@@H](Cc1ccccc1)C(=O)N[C@H](CO)Cc1ccccc1)c1ccccc1 [Aurantiamide],1%,–
COc1c(CC=C(C)C)c(O)cc2oc(=O)c(-c3ccc(O)cc3O)cc12 [Glycycoumarin],0.9%,–
CC(C)=CCc1cc2c(cc1O)oc(=O)c1c3ccc(O)cc3oc21 [Psoralidin],0%,–
COc1c(CC=C(C)C)c(O)cc2oc(=O)c3c4ccc(O)cc4oc3c12 [Neoglycyrol],113.3%,–
Cc1c(C)c2c(c(C)c1O)CC[C@@](C)(CCCC(C)CCCC(C)CCCC(C)C)O2 (stereo in doubt) [rel-α-Vitamin E],5.5%,–
CC1(C)CC[C@]2(C(=O)O[C@@H]3O[C@H](CO)[C@@H](O)[C@H](O)[C@H]3O)CC[C@]3(C)C(=CC[C@@H]4[C@@]5(C)CC[C@H](O[C@@H]6O[C@H](C(=O)O)[C@@H](O[C@@H]7O[C@@H](CO)[C@H](O)[C@H]7O)[C@H](O)[C@H]6O)C(C)(C)[C@@H]5CC[C@]43C)[C@@H]2C1 [Araloside A],1.5%,–
"COc1cc2oc(-c3ccccc3)cc(=O)c2c(OC)c1OC [5,6,7-Trimethoxyflavone]",0.1%,–
COC(=O)CC/C(C)=C/Cc1c(O)c2c(c(C)c1OC)COC2=O [Methyl mycophenolate],61.8%,–
COc1c(C)c2c(c(O)c1C/C=C(\C)CCC(=O)O)C(=O)OC2 [Mycophenolic acid],36.2%,–
COc1cc(-c2c3c(c(O)c4cc5c(cc24)OCO5)COC3=O)cc(OC)c1OC [Tetradehydropodophyllotoxin],1%,–
O=C(O)c1cn[nH]c1 [4-Carboxypyrazole],0.1%,–
C=C(C(=O)O)[C@@H]1CC[C@@H](C)[C@@H]2CCC(C)=C[C@@H]21 [Artemisic acid],4.6%,–
Cc1ncc(C[n+]2csc(CCO)c2C)c(N)n1 [Thiamine monochloride],–,2.4%
C[S@@+]([O-])CCCCN=C=S [(R)-sulforaphane],71.2%,–
CC1=CCCC(C)(C)[C@H]1/C=C/C(C)=C/C=C/C(C)=C/C=C/C=C(C)/C=C/C=C(C)/C=C/C1=C(C)CCCC1(C)C [α-Carotene],19.1%,–
O=c1ccc2nccc3c4ccccc4n1c23 [Canthin-6-one],-0.9%,–
"O=C(/C=C/c1ccc(O)c(O)c1)O[C@H]1[C@H](O)C[C@](O)(C(=O)O)C[C@H]1OC(=O)/C=C/c1ccc(O)c(O)c1 [3,4-Dicaffeoylquinic acid]",6.5%,–

Compound,OC43 Inhibition rate,"OC43 Inhibition rate (OC43 Inhibition rate, 24 h)"
C[N+](C)(C)[O-] [Trimethylamine N-oxide (dihydrate)],–,-1.8%
CC(C)C[C@H](NC(=O)[C@@H](O)[C@H](N)Cc1ccccc1)C(=O)O [Bestatin],–,1.8%
O=C1C[C@@H](c2ccc(O)cc2)Oc2cc(O)ccc21 [Liquiritigenin],0.2%,–
COc1cc(O)c(CC=C(C)C)c2c1C(=O)CC(c1ccc(O)cc1)O2 (centres unmarked) [Isoxanthohumol],30.2%,–
CC(C)=CCc1cc([C@@H]2CC(=O)c3ccc(O)c(CC=C(C)C)c3O2)ccc1O [Glabrol],55.6%,–
CC(C)=CCc1cc2c(cc1O)O[C@H](c1ccc(O)cc1)CC2=O [Bavachin],66.9%,–
O=C1C[C@@H](c2ccc(O)c(O)c2)Oc2cc(O)cc(O)c21 [Eriodictyol],0.2%,–
COc1cc2c(cc1CC=C(C)C)C(=O)C[C@@H](c1ccc(O)cc1)O2 [Bavachinin],20.3%,–
CC(C)=CCc1c(O)cc2c(c1O)C(=O)C[C@@H](c1ccc(O)cc1)O2 [(2S)-6-Prenylnaringenin],54.9%,–
O=C1C[C@@H](c2ccc(O)c(O)c2)Oc2c1ccc(O[C@@H]1O[C@H](CO)[C@@H](O)[C@H](O)[C@H]1O)c2O [Flavanomarein],-5.7%,–
COc1cc(O)c(CC=C(C)C)c2c1C(=O)C[C@@H](c1ccc(O)cc1)O2 [(2S)-Isoxanthohumol],48.2%,–
C[C@H](CCC(=O)NCCS(=O)(=O)O)[C@H]1CC[C@H]2[C@@H]3C[C@H](O)[C@@H]4C[C@H](O)CC[C@]4(C)[C@H]3CC[C@]12C [Taurohyodeoxycholic acid],-1.1%,–
COc1cccc(O)c1C(=O)O [2-Hydroxy-6-methoxybenzoic acid],0%,–
CCCCCCC/C=C\C(=O)O [(Z)-2-Decenoic acid],29.5%,–
CC(C)=CCC1C(=O)C(C(=O)CC(C)C)=C(O)C(O)(CC=C(C)C)C1=O (centres unmarked) [Humulone],-1%,–
"Oc1ccc(O)c(O)c1 [1,2,4-Trihydroxybenzene]",-0.2%,–
COc1c2c(cc3oc(C)cc(=O)c13)OC(C(C)(C)O[C@@H]1O[C@H](CO)[C@@H](O)[C@H](O)[C@H]1O)C2 (some centres unmarked) [5-O-Methylvisammioside],0.3%,–
C=C(C)[C@H](C)c1cc(/C=C/C(=O)c2ccc(O)cc2)c(OC)cc1O [Licochalcone E],55.6%,–
COc1cc(O)ccc1/C=C/C(=O)c1ccc(O)cc1 [Echinatin],46.1%,–
COc1c(/C=C/C(=O)c2ccc(O)cc2)ccc(O)c1O [Licochalcone B],45.6%,–
O=C1C[C@@H](c2ccc(O[C@@H]3O[C@H](CO)[C@@H](O)[C@H](O)[C@H]3O)cc2)Oc2cc(O[C@@H]3OC[C@](O)(CO)[C@H]3O)ccc21 [Liguiritigenin-7-O-D-apiosyl-4'-O-D-glucoside],1.2%,–

Compound,OC43 Inhibition rate,"OC43 Inhibition rate (OC43 Inhibition rate, 24 h)"
CCC(O)C(=O)O (centres unmarked) [Sodium 2-hydroxybutanoate],-6%,–
C[C@@H]1CC[C@]2(C(=O)O[C@@H]3O[C@H](CO)[C@@H](O)[C@H](O)[C@H]3O)CC[C@]3(C)C(=CC[C@@H]4[C@@]5(C)C[C@@H](O)[C@H](O)C(C)(C)[C@@H]5CC[C@]43C)[C@@H]2[C@]1(C)O [Rosamultin],1%,–
CC(C)=C[C@@H]1CO[C@]23C[C@]4(CO2)[C@H](CC[C@@H]2[C@@]5(C)CC[C@H](O[C@@H]6OC[C@H](O)[C@H](O[C@@H]7O[C@H](COS(=O)(=O)O)[C@@H](O)[C@H](O)[C@H]7O)[C@H]6O[C@@H]6O[C@@H](CO)[C@H](O)[C@H]6O)C(C)(C)[C@@H]5CC[C@]24C)[C@H]3[C@@]1(C)O [Bacopaside I],0.8%,–
O=C1NCN(c2ccccc2)C12CCN(CCCOc1ccc(F)cc1)CC2 [Spiramide],69.6%,–
CC(=O)O[C@]12CCC(C(=O)O)=CC[C@]13CC[C@H]2[C@@](C)(/C=C/C=C(\C)C(=O)O)OC3=O [Pseudolaric Acid C2],3.3%,–
Cn1cncc1C[C@H](N)C(=O)O [3-Methyl-L-histidine],-5.7%,–
CC[C@@H](C)O [(R)-(-)-2-Butanol],0.1%,–
CC(=O)N[C@@H](CCCCN)C(=O)O [Acetyl-L-lysine],-0.1%,–
COc1cc2c(cc1OC)[C@@H](Cc1ccc(O)c(Oc3cc4c(cc3OC)CCN(C)[C@@H]4Cc3ccc(O)cc3)c1)N(C)CC2 [Liensinine],–,54.6%
COc1cc2c(cc1OC)[C@@H](Cc1ccc(O)c(Oc3cc4c(cc3OC)CCN(C)[C@@H]4Cc3ccc(O)cc3)c1)N(C)CC2 [Liensinine (perchlorate)],–,0.4%
COc1cc2c(cc1OC)[C@@H](Cc1ccc(O)c(Oc3cc4c(cc3OC)CCN(C)[C@@H]4Cc3ccc(O)cc3)c1)N(C)CC2 [Liensinine (Diperchlorate)],–,24.8%
CCCCCCCC/C=C/CCCCCCCC(=O)O [Elaidic acid],-0.4%,–
"O=C(/C=C/c1ccc(O)c(O)c1)O[C@@H]1[C@H](O)C[C@@](O)(C(=O)O)C[C@H]1OC(=O)/C=C/c1ccc(O)c(O)c1 [4,5-Dicaffeoylquinic acid]",-0.7%,–
C=C1[C@H](OC(=O)/C=C(\C)CC)C[C@@H](C(C)C)[C@@H]2[C@@H]([C@@H](C)OC(C)=O)C(=O)C[C@@H]12 [Tussilagone],60.7%,–
O=C(/C=C/C=C/c1ccccc1)CCc1ccccc1 [Alnustone],1.1%,–
C[C@@H]1O[C@@H](Oc2cc(O)c3c(=O)c(O)c(-c4ccc(O)cc4)oc3c2O)[C@H](O)[C@H](O)[C@H]1O [Rhodionin],0.2%,–
CCCCCCCCCCCCCCCCCCCCCCCCCCCC(=O)O [Octacosanoic acid],-0.6%,–
C[C@@H]1O[C@@H](O[C@H]2[C@H](O[C@H]3CC[C@@]4(C)[C@@H](CC[C@]5(C)[C@@H]4CC=C4[C@@H]6CC(C)(C)CC[C@]6(C(=O)O[C@@H]6O[C@H](CO[C@@H]7O[C@H](CO)[C@@H](O)[C@H](O)[C@H]7O)[C@@H](O)[C@H](O)[C@H]6O)CC[C@]45C)[C@]3(C)CO)OC[C@H](O)[C@@H]2O)[C@H](O)[C@H](O[C@@H]2O[C@H](CO)[C@@H](O)[C@H](O)[C@H]2O)[C@H]1O [Macranthoidin A],-0.3%,–
C[C@@H]1O[C@@H](O[C@H]2[C@H](OC(=O)[C@]34CCC(C)(C)C[C@H]3C3=CC[C@@H]5[C@@]6(C)C[C@H](O)[C@@H]7O[C@@H]8O[C@H](CO)[C@@H](O)[C@H](O)[C@H]8O[C@@H]8OC[C@H](O)[C@H](O)[C@H]8OC(=O)C[C@@](C)(O)CC(=O)OC[C@@]7(C)[C@@H]6CC[C@@]5(C)[C@]3(C)CC4)OC[C@H](O)[C@@H]2O)[C@H](O)[C@H](O[C@@H]2OC[C@@H](O)[C@H](O)[C@H]2O)[C@H]1O [Tubeimoside I],57.2%,–
C[C@@H]1O[C@H]2O[C@H]3[C@@H](OC[C@H](O)[C@@H]3O)OC(=O)[C@]34CCC(C)(C)C[C@H]3C3=CC[C@@H]5[C@@]6(C)C[C@H](O)[C@H](O[C@@H]7O[C@H](CO)[C@@H](O)[C@H](O)[C@H]7O[C@@H]7OC[C@H](OC(=O)C[C@](C)(O)CC(=O)O[C@@H]1[C@@H](O[C@@H]1OC[C@@H](O)[C@H](O)[C@H]1O)[C@H]2O)[C@H](O)[C@H]7O)[C@@](C)(CO)[C@@H]6CC[C@@]5(C)[C@]3(C)C[C@H]4O [Tubeimoside II],-2.8%,–
